Structures are written as SMILES. Out of some 320,000 compounds screened, about 2,200 (0.69%) were called active. This excerpt belongs to a sample that is enriched for actives. Unmarked numbers belong to inactive results. Cut-off read from the data, not from the text of the source: active = inhibition above about 43%; inactive = the rest.

Prolyl endopeptidase-like (Homo sapiens), sequence (Q4J6C6 whole entry, looked up): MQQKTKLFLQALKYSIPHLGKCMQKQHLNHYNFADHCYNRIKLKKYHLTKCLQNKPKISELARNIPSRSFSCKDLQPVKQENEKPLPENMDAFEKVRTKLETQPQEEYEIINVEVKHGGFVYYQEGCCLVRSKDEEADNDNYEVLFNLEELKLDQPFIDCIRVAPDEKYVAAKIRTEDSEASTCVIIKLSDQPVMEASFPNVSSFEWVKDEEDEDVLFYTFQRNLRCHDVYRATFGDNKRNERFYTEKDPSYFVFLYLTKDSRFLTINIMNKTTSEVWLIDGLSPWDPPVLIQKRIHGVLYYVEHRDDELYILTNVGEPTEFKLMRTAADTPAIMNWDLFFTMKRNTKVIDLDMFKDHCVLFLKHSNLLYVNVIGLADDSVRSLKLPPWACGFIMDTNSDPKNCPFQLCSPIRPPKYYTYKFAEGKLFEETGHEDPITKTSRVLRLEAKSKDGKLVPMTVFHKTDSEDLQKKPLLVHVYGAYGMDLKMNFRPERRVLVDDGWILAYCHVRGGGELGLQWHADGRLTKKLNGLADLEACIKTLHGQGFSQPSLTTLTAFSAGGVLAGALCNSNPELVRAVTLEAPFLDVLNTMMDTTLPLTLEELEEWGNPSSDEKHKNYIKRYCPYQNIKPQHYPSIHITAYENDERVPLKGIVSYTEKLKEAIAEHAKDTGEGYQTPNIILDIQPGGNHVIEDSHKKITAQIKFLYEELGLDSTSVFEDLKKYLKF

This experiment addresses Prolyl endopeptidase-like (Homo sapiens) (UniProt Q4J6C6). The experiment in a line: human PREPL activity-probe blockers – biochemical, fluorescence polarization, primary screen (AID 2751).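 Note: 0% = enzyme with DMSO and 100% = wells lacking enzyme.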 Conditions: recombinant PREPL, fluorescence polarization activity-based probe; at 5.96 µM; stronger effect = higher value. A general note: In fluorescence polarisation assays a small probe gives low polarisation when free and higher when bound to something large.
The term inhibition denotes the relative decrease from the control value, in per cent. As to `CCN1C(=O)/C(=C\N2CCOCC2)SC1=S`, the inhibition is -9.93%. Take `Cn1c(CC2Sc3ccccc3NC2=O)nnc1SCC(=O)c1ccc(Cl)cc1` (centres undefined): the inhibition is -2.92%. Take `Cc1ccc(C(=O)NNC(=O)CSc2nnc3ccccn23)cc1`: the inhibition is -1.75%. Consider `CCCCN(C(=O)c1ccc(C)o1)c1c(N)n(CCCC)c(=O)[nH]c1=O`, for which the inhibition is -0.55%.

In the case of `O=C(NCc1cccnc1)c1ccc(CS(=O)(=O)c2ccc(Br)cc2)o1`, the inhibition was -17%.

Regarding `CCN(Cc1ccccc1)C(=O)CN1C(=S)NC(C)(C)CC1C` (centres undefined), the inhibition was -2.69%.

In the case of `CCN1/C(=C/c2ccc3ccc(C)cc3[n+]2CC)Sc2ccccc21`, the inhibition was 53.4% (active).

Take `CC(C)CCNc1nc(N2CCCC2)c2c(c1C#N)CCN(C)C2`: the inhibition is 55.6% (active). Regarding `Cc1ccc(S(=O)(=O)C2C(=O)NC3(C)CC2c2ccccc2O3)cc1` (centres undefined), the inhibition was -1.08%. As for `O=C1c2cccc3cccc(c23)C(=O)N1CCCCCc1n[nH]c(=S)o1`, the inhibition was 1.95%. For the molecule `COc1cccc2cc(C(N)=O)/c(=N\NC(=O)c3ccccc3)oc12`, the inhibition was -0.47%.

In the case of `Clc1cccc(CN2COc3c(cc(Cl)c4cccnc34)C2)c1`, the inhibition is 2.86%. For the molecule `C[C@H](NC(=O)c1ccccc1)C(=O)OCC(=O)c1c[nH]c2ccccc12`, the inhibition was -2.69%. As to `O=S(=O)(CCc1nc2ccccc2o1)c1ccc(Cl)cc1`, the inhibition is -9.37%. Regarding `C[C@@H](CN1CCC[C@H]1CN1C(N)=NC[C@@H]1Cc1ccccc1)N1C[C@@H](Cc2ccccc2)N(CCCC2CCCC2)C1=N`, the inhibition is 54.6% (active).

Consider `Cc1nn(CC(=O)Nc2ccc3c(c2)nc(CN2CCCCC2)n3C)c(=O)c2ccccc12`, for which the inhibition is 1.33%. Then `O=S(=O)(O)Oc1c[nH]c2ccccc12`, with 44.5% (active); and `O=C(c1cc2cc(F)ccc2[nH]1)N1CCN(c2ccc(F)cc2)CC1`, with 18.5%.

With `O=C(OCC1O[C@@H](OC(=O)c2cc(O)c(O)c(O)c2)[C@@H](OC(=O)c2cc(O)c(O)c(O)c2)[C@@H](OC(=O)c2cc(O)c(O)c(O)c2)[C@@H]1OC(=O)c1cc(O)c(O)c(O)c1)c1cc(O)c(O)c(O)c1` (some centres undefined), the inhibition is 87.5% (active). Regarding `CC1CCN(C(=O)c2ccc(CSc3ccc(Cl)cc3)cc2)CC1`, the inhibition is 18.7%. For the molecule `Cc1ccc(C)c(OCC(=O)N2CCN(C(=O)c3ccco3)CC2)c1`, the inhibition is 1.04%. The figure for `O=C(CNC(=O)c1ccc(F)cc1)c1ccccc1` is -2.4%; for `CC(=O)N1CCN(c2ccc(NCc3ccc(C(C)C)cc3)cc2)CC1` it is 66.9% (active); for `CC[N+](C)(CC)CCC[n+]1c(-c2ccccc2)c2cc(N)ccc2c2ccc(N)cc21` it is 65.2% (active).

Regarding `CC(C)n1cnc2c(NCc3ccccc3)cc(N[C@@H](CO)Cc3ccccc3)cc21`, the inhibition is 62% (active). Regarding `O=C1c2ccccc2C(=O)c2c1cccc2N1CCN(CCO)CC1`, the inhibition was 10%. Consider `C#CCOCCOCCOCCNc1nc(N2CCN(C(=O)CCCCCCCCCCNC(=O)[C@H](CCCCN)n3cc(C)nn3)CC2)nc(N2CCN(C(=O)CCCCCCCCCCNC(=O)[C@H](CO)n3cc(CCCSC)nn3)CC2)n1`, for which the inhibition was 35.2%. As for `O=C(CN1CCOCC1)Nc1c2c(nc3c1CCC3)CCC2`, the inhibition is -8.04%.

With `COC(=O)C1=CN(c2ccc(F)c(F)c2)C=C(C(=O)OC)C1c1ccc([N+](=O)[O-])cc1`, the inhibition is -1.25%. Regarding `COc1ccc(/C(O)=C2/C(=O)C(=O)N(CC3CCCO3)C2c2ccc(OC)c(OC)c2)cc1` (centres undefined), the inhibition is 1.2%. For the molecule `Cc1cccc(N2CCN(C(C)C(=O)N3CCc4ccccc43)CC2)c1C` (centres undefined), the inhibition is 18.7%. `COc1cccc2c1OCC(C(=O)NCc1ccc(Cl)cc1Cl)=C2`: the inhibition was -4.06%. The figure for `O=C(Cn1cnc2ccccc2c1=O)NNC(=O)c1ccccc1F` is 9.97%; for `Cc1ncn(C23CC4CC(CC(O)(C4)C2)C3)n1` it is 3.85%; for `CCCCN1C(N)=NC[C@@H]1Cc1ccccc1` it is 17.4%. In the case of `COc1ccc(CC(=O)N[C@@H](CCSC)c2nc3ccccc3[nH]2)cc1`, the inhibition was 5.96%. For the molecule `C#CCOCCOCCOCCNc1nc(N2CCN(C(=O)CCCCCCCCCCNC(=O)[C@H]([C@@H](C)CC)n3cc(CCCCN=C(N)N)nn3)CC2)nc(N2CCN(C(=O)CCCCCCCCCCNC(=O)[C@H](CO)n3cc(CCCSC)nn3)CC2)n1`, the inhibition was 29.9%.

Consider `CNCC[C@H](Oc1ccc(C(F)(F)F)cc1)c1ccccc1`, for which the inhibition is 59% (active). Then `CC(C)(C)OC(=O)C[C@@H]1C/C=C\C[C@@H](CC(=O)N(CCO)Cc2ccccc2)C(=O)N[C@H](Cc2ccccc2)COC1=O`, with 14.3%; and `O=C(Nc1ccc(Cl)cc1)N1CCc2[nH]c3ccccc3c2C1`, with 14.6%. As to `CN1CCC(OC(=O)COc2ccc(Cl)cc2Cl)CC1`, the inhibition is -6%.

With `CCC(=O)N1c2ccc(S(=O)(=O)NCc3ccco3)cc2CC1C` (centres undefined), the inhibition was -3.18%. On to `COCCN(CCOC)c1nc(N)c2c(N)nc3c(c2c1C#N)CC(=O)N3Cc1ccc(Cl)cc1`, for which the inhibition was 47.7% (active). The figure for `CCOC(=O)c1cnc(Nc2nc3ccccc3o2)nc1CSC(=S)N1CCCCC1` is -5.51%; for `CN(C)c1nccc(NCc2ccccc2)c1C#N` it is 3.08%. With `Nc1ccc(-c2nnc(-c3ccccc3)o2)cc1`, the inhibition was 2.86%.

With `CN=C1SC(CC(=O)Nc2ccc(C(=O)O)cc2)C(=O)N1C` (centres undefined), the inhibition was 1.69%. The figure for `COC(=O)Cc1nc2ccccc2[nH]1` is 47.1% (active).

For `COCCNC(=O)Nc1ccc2nc(-c3ccco3)c(-c3ccco3)nc2c1`, the inhibition was 39.5%. Then `Cc1ccc(N2CCN(/N=C/c3cccs3)CC2)cc1`, with 10.6%. As for `COc1ccc(C2NC(=O)C(=O)/C2=C(\O)c2ccc(Cl)cc2)cc1OC` (centres undefined), the inhibition is 2.96%.

In the case of `O=C1c2ccccc2C(=O)c2c1cccc2N1CCN(Cc2ccccc2)CC1`, the inhibition is 34.3%. Regarding `Cc1snc(SCc2c(F)cccc2Cl)c1C#N`, the inhibition was 10%.

In the case of `CC(=O)Nc1ccc(S(=O)(=O)Nc2ccc(N3CCCCC3)cc2)cc1`, the inhibition is 59.6% (active). Then `CC(CNc1ccc([N+](=O)[O-])cc1)NC(=O)c1ccccc1Br` (centres undefined), with 4.76%. Regarding `Cc1cc(C(=O)NCCc2ccc(Cl)cc2)c(C)o1`, the inhibition is 6.11%. On to `O=C(c1ccc(F)cc1)N1CCC(C(=O)N2CCN(S(=O)(=O)c3ccccc3Br)CC2)CC1`, for which the inhibition was 5.69%.

For `CC(C)(CNC(=O)c1ccc(Cl)c(S(=O)(=O)N2CCc3ccccc3C2)c1)N1CCOCC1`, the inhibition is -27.3%.

On to `Cc1ccccc1NC(=O)C1CCCN(C(=O)NCc2ccccc2)C1` (centres undefined), for which the inhibition was 10.1%. The figure for `O=C(OCC1OC(Oc2ccc(O)cc2)C(O)C(O)C1O)c1ccccc1` (centres undefined) is 9.62%; for `Cn1c(CCN2CCCCCC2)nc2cc(NC(=O)Nc3ccccc3)ccc21` it is 53% (active). Regarding `O=C(C1CCCN1S(=O)(=O)c1ccc(Br)cc1)N1CCOCC1` (centres undefined), the inhibition is 12.8%. Then `O=C(CN(C(=O)c1csnn1)c1ccc(Br)cc1)NC1CCCC1`, with 5.56%; and `O=C(C1CCCN(S(=O)(=O)c2ccc([N+](=O)[O-])cc2)C1)N1CCCCC1` (centres undefined), with 3.89%; and `CCOc1ccc2nc(N3CCCN(C(=O)Nc4ccccc4C)CC3)c(C#N)cc2c1`, with 43.6% (active). In the case of `CCOc1ccccc1C1CC(c2ccc(Cl)cc2)Nc2nc(N)nn21` (centres undefined), the inhibition is 24.3%. The figure for `CNC[C@H]1Oc2c(NC(=O)C3CCCCC3)cccc2C(=O)N([C@H](C)CO)C[C@@H]1C` is 1.75%. On to `CCC(=O)N1CCN(c2ccccc2NC(=O)COc2cccc(C)c2C)CC1`, for which the inhibition was 12.6%.

Regarding `N#C/C(=C/c1ccc(N2CCOCC2)o1)C(=O)N1CCOCC1`, the inhibition was 7.19%. Take `CC(OC(=O)/C=C/c1ccccc1)C(=O)NC1CCCCC1C` (centres undefined): the inhibition was -7.55%. For the molecule `Cc1nc([N+](=O)[O-])nn1C12CC3CC(CC(Br)(C3)C1)C2`, the inhibition was 45.5% (active).

In the case of `O=C(CCN1C(=O)COc2ccccc21)NCCCN1CCN(c2ccc(F)cc2)CC1`, the inhibition is 35.5%.

Take `Cc1noc(C)c1COC(=O)c1cc2ccccc2cc1O`: the inhibition was 3.42%. Take `CC1CCC2(CC1)NC(=O)N(Cc1nnc(-c3cccs3)o1)C2=O` (centres undefined): the inhibition was 11.6%. Take `CCCC(C(=O)NCc1ccco1)N(C(=O)CNS(=O)(=O)c1ccccc1)C1CCCC1` (centres undefined): the inhibition was -3.85%. `O=C(O)CSCc1ccc(C(=O)O)o1`: the inhibition was 7.09%. Turning to `N#C/C(=C/c1ccc(N2CCCCC2)o1)C(=O)NCCc1c[nH]c2ccccc12`, the inhibition is 80.7% (active). Take `O=C(Nc1c2c(nn1-c1ccccc1)CS(=O)(=O)C2)C1CCCC1`: the inhibition was 11.5%. On to `CC(C)(C)Nc1nc(-c2ccccn2)nc2ccccc12`, for which the inhibition is 47.1% (active). `CC(C)Oc1ccc(Oc2ccc(C(F)(F)F)cn2)cc1`: the inhibition was 14.7%. As to `Cc1ccc(C)c(NC(=O)C2Cc3ccccc3CN2C(=O)OCc2ccccc2)c1` (centres undefined), the inhibition is -31.7%.

In the case of `NS(=O)(=O)c1ccc(CNC(=O)c2ccc(Cl)cc2[N+](=O)[O-])cc1`, the inhibition is 13.1%. `Cc1ccc(Nc2nc(Cl)c(C=O)s2)cc1`: the inhibition is -3.94%. Then `COc1ccc2nc(N3CCCC(O)C3)c(C#N)cc2c1` (centres undefined), with 19.4%; and `O=C(Nc1cccc(S(=O)(=O)N2CCOCC2)c1)C12CC3CC(CC(C3)C1)C2`, with 12.3%; and `O=C(NN=Cc1ccc(N2CCOCC2)cc1)c1cc2ccccc2cc1O`, with 19.7%. For the molecule `CN(C(=O)CC1C(=O)NCCN1Cc1ccc2ccccc2c1)C1CCOCC1` (centres undefined), the inhibition was 15.8%. The figure for `COc1ccc(Cl)cc1NC(=O)CN1CCN(C(=O)N2CCOCC2)CC1` is -6.54%.

As for `OC(COc1ccc(F)cc1Cl)CN1CCc2ccccc2C1` (centres undefined), the inhibition is 3.81%. With `CCCNCc1cc(OCC)c(OCC(=O)Nc2ccccc2)cc1Br`, the inhibition is -9.46%. Then `C=CCN1C(=O)C(Cc2ccc(OCC)cc2)SC1=Nc1ccc(C(=O)O)cc1` (centres undefined), with -7.27%; and `Oc1c(CN2CCCC2)cc(COCc2ccccc2)c2cccnc12`, with 63.8% (active); and `COc1ccc(C(=O)C2CCCN(C(=O)c3cnsn3)C2)c(C)c1` (centres undefined), with 13.4%. For `Cc1ccc(N2CCN(C3=NC(=O)/C(=C\c4cccs4)S3)CC2)cc1`, the inhibition is 53% (active).

Values taken from PubChem BioAssay AID2751 (The Scripps Research Institute Molecular Screening Center, 2010).
